Compound activity deposited in PubChem by National Center for Advancing Translational Sciences (NCATS).
Shown are actives, neighbours in structure and some others; about 16% of the full set was active somewhere.
uPA surface inh: qHTS for Inhibitors of Cell Surface uPA Generation. cell surface uPA generation assay, qHTS. Potency, µM (titrated, usually from 38.3 µM), for inactives: at the highest dose activity change, negative = inhibition, most hits filed as inhibitors. 330,000 compounds, 0.31% hits; active = well fitted inhibition curve with a large enough effect; inconclusive = small, poorly fitted or top-dose-only effect; inactive = no such curve, though single readings can be large or run the other way; tested in mouse RAW 264.7 cells; also: potency is read from the fitted curve at half-maximal effect; % is scaled to controls: 0 for no effect and ±100 for the full control effect; nearly all actives have a fitted effect of over 55% in size
miR-21 act: qHTS Assay for Modulators of miRNAs and/orActivators of miR-21; HeLa miR-21 FLuc reporter, luciferase, 48 h; Potency, µM (top dose mostly 38.3 µM), inactives show at the highest dose activity change, positive = activation, actives largely listed as activators; 340,000 tested, under 10 active;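 also: % of control where 0% means no effect; miR-21 action dims this reporter so a rising signal means less miR-21 action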
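Compounds were titrated across several concentrations (up to approximately 40 uM) and incubated 48 hours with HeLa miR-21-FLuc reporter cells (miR-21 target sequence downstream of FLuc, endogenous miR-21). Readout was firefly luciferase luminescence after lytic detection reagent.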
TDP1 block: qHTS Assay for Inhibitors of Tyrosyl-DNA Phosphodiesterase (TDP1). recombinant TDP1, AlphaScreen DNA substrate cleavage. Tyrosyl-DNA phosphodiesterase 1 (Homo sapiens), Q9NUW8. AID 485290, 2010. Potency, µM (highest dose often 130 µM), inactives show at the top dose activity change, negative = inhibition, actives largely listed as inhibitors. 350,000 compounds, 0.28% hits; also: potency is read from the fitted curve at half-maximal effect; % is scaled to controls: 0 for no effect and ±100 for the full control effect; nearly all actives have a fitted effect of over 40% in size
Target sequence (Q9NUW8 whole entry, looked up): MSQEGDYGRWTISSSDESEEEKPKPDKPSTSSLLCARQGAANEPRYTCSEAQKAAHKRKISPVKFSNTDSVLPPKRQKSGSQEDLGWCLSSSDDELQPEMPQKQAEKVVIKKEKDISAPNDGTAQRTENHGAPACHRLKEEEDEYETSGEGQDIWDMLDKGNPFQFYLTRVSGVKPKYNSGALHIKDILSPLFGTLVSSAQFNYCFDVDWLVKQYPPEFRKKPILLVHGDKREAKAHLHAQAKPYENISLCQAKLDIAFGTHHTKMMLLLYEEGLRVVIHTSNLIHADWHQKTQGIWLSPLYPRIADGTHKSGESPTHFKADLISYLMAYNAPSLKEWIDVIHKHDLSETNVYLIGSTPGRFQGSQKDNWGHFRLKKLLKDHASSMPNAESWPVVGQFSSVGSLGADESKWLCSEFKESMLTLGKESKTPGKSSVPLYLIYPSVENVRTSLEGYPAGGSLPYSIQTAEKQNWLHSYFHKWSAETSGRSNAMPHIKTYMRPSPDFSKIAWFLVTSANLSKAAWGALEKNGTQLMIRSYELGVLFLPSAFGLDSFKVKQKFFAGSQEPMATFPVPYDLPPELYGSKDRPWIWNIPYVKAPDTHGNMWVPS
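Enzyme-compound mixtures sat 15 min at room temperature, followed by a 5 min reaction with 15 nM final substrate and 10 min with AlphaScreen beads. Recombinant human Tdp1 was used at 1 nM final.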
TDP1 cell noCPT: qHTS for Inhibitors of human tyrosyl-DNA phosphodiesterase 1 (TDP1): qHTS in cells in absence of CPT. Potency, µM (titrated, usually from 46.2 µM), inactives show at the top dose activity change, negative = growth inhibition, actives largely listed as inhibitors. DT40 Tdp1-/- hTDP1 cells, no CPT, ATP luminescence, 48 h. 420,000 compounds, 15% hits; also: potency is read from the fitted curve at half-maximal effect; % is scaled to controls: 0 for no effect and ±100 for the full control effect; nearly all actives have a fitted effect of over 55% in size
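Chicken DT40 Tdp1-/- cells complemented with human TDP1, screened without camptothecin (DMSO vehicle only), 400 cells/well. Compounds pin-transferred, cells incubated at 37 °C for at least 48 hr. Growth read as ATP-dependent luminescence (CellTiter-Glo, 30 min at RT).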
DT40 TDP1 CPT: qHTS for Inhibitors of human tyrosyl-DNA phosphodiesterase 1 (TDP1): qHTS in cells in presence of CPT; chicken DT40 Tdp1-/-;hTDP1 cells + 20 nM CPT, ATP luminescence, 48 h; Potency, µM (top dose mostly 46.2 µM), without a hit: at the top dose activity change, negative = growth inhibition, usual class: inhibitors; 420,000 compounds, 12% hits; AID 686979, 2013; also: potency is read from the fitted curve at half-maximal effect; % is scaled to controls: 0 for no effect and ±100 for the full control effect; nearly all actives have a fitted effect of over 55% in size
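Chicken DT40 Tdp1-/- cells complemented with human TDP1, 400 cells/well, exposed to compounds plus 20 nM camptothecin for at least 48 h at 37 C; viability read as ATP content by CellTiter-Glo luminescence.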
* hit, by the source's call; ? = inconclusive; · = not tested or not shown; [ ] = dose if it differs, or a comment. Unless noted, calls follow the shape of the dose curve; as a rule, active = well fitted curve in the direction sought with a large enough effect; inconclusive = small, poorly fitted or top-dose-only effect, or another doubt; inactive = no such curve, though single readings can be large; an effect the other way counts as inactive or inconclusive.

SMILES	uPA surface inh	miR-21 act	TDP1 block	TDP1 cell noCPT	DT40 TDP1 CPT
COc1ccc(Cn2cc(CN3CC(N4CCN(Cc5ccccc5F)CC4)CS3(=O)=O)nn2)cc1 (stereo unspecified)	·	·	·	21µM*	?
CC1(C)Oc2cc3oc(-c4cc(O)cc(O)c4)cc3cc2CC1O (stereo unspecified)	8.9µM*	·	·	?	21µM*
CC1(C)Cc2c(sc(NC(=O)c3ccc(S(=O)(=O)N4CCCC4)cc3)c2C#N)C(C)(C)N1	2%	-3%	3%	-3%	1%
CC(=O)N/C(=C\c1ccccc1)C(=O)OCC(=O)NC(C)C12CC3CC(CC(C3)C1)C2 (stereo unspecified)	-9%	-23%	3%	21µM*	15µM*
CC1=C(C(=O)N(C(C)C)C(C)C)CC(CC(=O)NC2CCCCC2)C(=O)N1CCC1=CCCCC1 (stereo unspecified)	·	·	·	23µM*	?
Cc1ccc(CN(Cc2ccco2)C(=O)c2ccco2)cc1	-10%	-6%	7%	-14%	?
CCOC(=O)c1c(NC(C)=O)c2c3c(sc2n1Cc1nc(-c2ccccc2C)oc1C)CCCC3	·	-6%	4%	-17%	0%
CC(=O)C1=CCC(c2ccc(Cl)cc2)N(S(=O)(=O)c2ccccc2C)C1 (stereo unspecified)	·	·	·	23µM*	29µM*
CCC(CO)Oc1cc(NCc2cccc(C(F)(F)F)c2)c2ncn(C(C)C)c2c1 (stereo unspecified)	-18%	·	6%	?	16µM*
COC(=O)C1=C(N)Oc2cc(C)[nH]c(=O)c2C1c1cccnc1 (stereo unspecified)	8%	-1%	2%	-22%	-5%
O=C(c1ccc(=O)[nH]c1)N(c1ccccc1)C(CCc1ccccc1)c1nc2ccccc2[nH]1 (stereo unspecified)	·	·	·	?	-27%
Cc1ccc(S(=O)(=O)n2c(C)nc3cc(C)ccc32)cc1	-4%	-2%	·	13%	9%
COc1ccc(C(=O)N/C(=C\c2cn(C)c3ccccc23)C(=O)NCCCn2ccnc2)cc1OC	3%	1%	3%	0%	5%
O=C(Nc1ccccn1)c1ccc(Cl)c(S(=O)(=O)N2CCc3ccccc32)c1	6%	·	1%	?	16µM*
O=C(Nc1ccc(N2CCOCC2)c(Cl)c1)c1ccc(Br)o1	-1%	-14%	1%	11µM*	?
COc1ccc2cc(C#N)c(N3CCN(Cc4nnnn4CCC(C)C)CC3)nc2c1	2%	-1%	-3%	18µM*	21µM*
Cc1cc(=O)oc2cc(OCC(=O)OCc3nnc(-c4ccccc4)o3)ccc12	3%	-3%	8%	-7%	-12%
O=C(Cc1ccc([N+](=O)[O-])cc1)N1N=C(c2ccncc2)CC1(O)C(F)(F)F (stereo unspecified)	7%	-1%	5%	?	21µM*
COc1cccc(CNC(=O)c2ccc3c(c2)N(Cc2ccc(F)cc2Cl)C(=O)c2ccccc2S3)c1	·	5%	5%	?	?
CCOC(=O)/C(=N\Nc1ccc(OC)cc1)c1csc(Nc2ccccc2)n1	-7%	-14%	8%	?	?
Cc1ccc(NC(=O)c2cc(S(=O)(=O)N3CCc4ccccc43)cn2C)c(Cl)c1	·	0%	4%	12µM*	?
CN(Cc1ccccc1)C(=O)CSc1cc(=O)n(C)c2ccccc12	-6%	-25%	8%	-17%	35%
O=C(N/C(=C/c1ccc(F)cc1)C(=O)N1CCOCC1)c1ccco1	·	·	·	2%	1%
Cc1ccccc1NC(=O)Cn1c(=O)n(-c2ccc(CC(=O)NCC3CCCO3)cc2)c(=O)c2ccccc21 (stereo unspecified)	18%	-4%	-3%	12%	0%
CCCN1Cc2cccc(C(=O)NCc3ccc4c(c3)OCO4)c2C1=O	4%	-2%	4%	-25%	-26%
SMILES	uPA surface inh	miR-21 act	TDP1 block	TDP1 cell noCPT	DT40 TDP1 CPT
O=C(CS(=O)(=O)c1cn(Cc2ccc(F)cc2)c2ccccc12)N1CCOCC1	-3%	1%	·	6%	-16%
CCc1ccc(C(=O)NNC(=O)C2CC(=O)N(c3ccc4c(c3)OCCO4)C2)cc1 (stereo unspecified)	-5%	·	2%	9%	-14%
N#Cc1ccc(COc2ccc(CCO)cc2-n2nc3ccccc3n2)cc1	5%	10%	4%	16µM*	?
Cc1ccc(C(=O)NC(=S)Nc2ccc(CN3CCCCC3)cc2)c(C)c1	-13%	-4%	2%	?	-27%
O=C(/C=C/c1ccccc1)OCCCCN=C1NS(=O)(=O)c2ccccc21	2%	1%	1%	26µM*	9.2µM*
O=[N+]([O-])c1ccc(N=Nc2ncc[nH]2)cc1	?	?	·	0.73µM*	0.92µM*
CC1CCN(S(=O)(=O)c2ccc(Oc3ccc([N+](=O)[O-])cc3)cc2)CC1	·	-1%	1%	16µM*	16µM*
Cc1c(NC(=S)NNC(=O)CCC(=O)O)c(=O)n(-c2ccccc2)n1C	4%	-2%	·	19%	9%
Cc1ccc(C)c(N=Nc2nc3ccccc3n2C)c1	?	-17%	13%	3.5µM*	5.8µM*
Cc1cc(C(O)c2ncc(-c3cccc(F)c3)[nH]2)ccc1F (stereo unspecified)	·	·	·	-25%	-7%
O=C(N/N=C/c1ccco1)c1cc(-c2cccc(Br)c2)nc2ccccc12	-7%	10%	9%	5.8µM*	?
CSc1nccc(NC(=O)c2cccc(Br)c2)n1	5%	3%	·	21µM*	-5%
O=C(CSc1nc(-c2ccco2)cc(C(F)(F)F)n1)Nc1ccccc1C(F)(F)F	-11%	-4%	-4%	?	?
CCc1ccccc1NC(=O)Cn1c(=O)n(CCc2ccccc2)c(=O)c2ccccc21	·	-6%	6%	?	?
CCCN1C=CC(=C2C(=O)c3ccccc3C2=O)C=C1	·	?	0%	5.2µM*	8.2µM*
COc1ccc(-c2nc3sc(CCNC(=O)c4cc(Cl)ccc4OC)c(C)n3n2)cc1	·	2%	-5%	13µM*	16µM*
CC(O)[C@H]1CN=C(N)N1CCc1cc(C(F)(F)F)cc(C(F)(F)F)c1 (stereo partly specified)	12%	0%	4%	-16%	-5%
C=Cc1ccc(CSc2nc(-c3ccc(OC)cc3)nc3c2Cc2c(CO)cnc(C)c2O3)cc1	·	-4%	5%	5.2µM*	5.8µM*
CCOC(=O)C(NC(=O)c1ccccc1)(OCc1ccc(F)cc1)C(F)(F)F (stereo unspecified)	4%	-2%	3%	18µM*	-27%
